From publication PMC7862700, “An all-to-all approach to the identification of sequence-specific readers for epigenetic DNA modifications on cytosine”

Target: SPI1 (Homo sapiens, UniProt P17947 1-270)
Assay: DAPPL (digital affinity profiling via proximity ligation, sequencing); 10 mM Tris-HCl pH 7.5, 50 mM NaCl, 1 mM DTT, 4% glycerol, room temperature, 30 min; GST-TFs on glutathione beads, 16-mer random dsDNA library, 0.1% formaldehyde crosslink after washing; high values mean tight binding
Conditions: protein: recombinant; tags: N-terminal GST; dsDNA, one strand shown
Method in brief: (§1)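 GST fusions of human transcription factors were expressed in yeast and captured with glutathione beads. Once given DNA barcodes and pooled alongside a tag-only sample, they were incubated for 30 min at room temperature with 200 nmole of a random double-stranded 16-mer DNA library in Tris/NaCl/DTT/glycerol buffer, then washed, crosslinked (0.1% formaldehyde), proximity-ligated, PCR-amplified and sequenced on an Illumina NextSeq500. The binding signal of each hexamer is its read frequency for a factor divided by its frequency for the tag-only sample.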

CATAAC was tested. Which binding signal did it give?
The binding signal was 1.16 fold enrichment (6-mer frequency, TF over GST control).

Which binding signal does the source give for TATCCC here?
The binding signal was 1.36 fold enrichment (6-mer frequency, TF over GST control).

With TGTTAC as the sequence, how does the binding signal read?
The binding signal was 1.36 fold enrichment (6-mer frequency, TF over GST control).

For ACCCAC, which binding signal is on record?
Its binding signal is 1.18 fold enrichment (6-mer frequency, TF over GST control).

With TATTGC as the sequence, how does the binding signal read?
Its binding signal is 1.32 fold enrichment (6-mer frequency, TF over GST control).

For ATTGAA, which binding signal is on record?
The binding signal was 1.04 fold enrichment (6-mer frequency, TF over GST control).

For CGATAC, which binding signal is on record?
The binding signal was 1.15 fold enrichment (6-mer frequency, TF over GST control).

How did the binding signal turn out when CGCTAC was run?
Its binding signal is 1.16 fold enrichment (6-mer frequency, TF over GST control).

For CTGGTC, which binding signal is on record?
The binding signal was 1.13 fold enrichment (6-mer frequency, TF over GST control).

GGAAGC was tested. Which binding signal did it give?
Its binding signal is 1.74 fold enrichment (6-mer frequency, TF over GST control).

For CTTACG, which binding signal is on record?
Its binding signal is 1.09 fold enrichment (6-mer frequency, TF over GST control).

CATCCG was tested. Which binding signal did it give?
Its binding signal is 2.01 fold enrichment (6-mer frequency, TF over GST control).

TTTCAA was tested. Which binding signal did it give?
The binding signal was 1.32 fold enrichment (6-mer frequency, TF over GST control).

With TACATC as the sequence, how does the binding signal read?
The binding signal was 1.57 fold enrichment (6-mer frequency, TF over GST control).

For CACAAC, which binding signal is on record?
The binding signal was 1.21 fold enrichment (6-mer frequency, TF over GST control).

Which binding signal does the source give for ATCCCA here?
Its binding signal is 1.03 fold enrichment (6-mer frequency, TF over GST control).

Which binding signal does the source give for TGTCTC here?
Its binding signal is 1.29 fold enrichment (6-mer frequency, TF over GST control).

With TACCGC as the sequence, how does the binding signal read?
Its binding signal is 1.19 fold enrichment (6-mer frequency, TF over GST control).

Which binding signal does the source give for ATGGCT here?
The binding signal was 1.28 fold enrichment (6-mer frequency, TF over GST control).

Which binding signal does the source give for TCTGGG here?
The binding signal was 1.12 fold enrichment (6-mer frequency, TF over GST control).

CTACCC was tested. Which binding signal did it give?
The binding signal was 1.31 fold enrichment (6-mer frequency, TF over GST control).

Which binding signal does the source give for TTCAGT here?
Its binding signal is 1.11 fold enrichment (6-mer frequency, TF over GST control).

With TGTACT as the sequence, how does the binding signal read?
The binding signal was 1.25 fold enrichment (6-mer frequency, TF over GST control).

How did the binding signal turn out when CACTTG was run?
Its binding signal is 1.39 fold enrichment (6-mer frequency, TF over GST control).

With AAGCGG as the sequence, how does the binding signal read?
Its binding signal is 1.81 fold enrichment (6-mer frequency, TF over GST control).

For ATCATG, which binding signal is on record?
The binding signal was 1.06 fold enrichment (6-mer frequency, TF over GST control).

How did the binding signal turn out when ATAAAC was run?
The binding signal was 1.14 fold enrichment (6-mer frequency, TF over GST control).

TAATCC was tested. Which binding signal did it give?
The binding signal was 1.29 fold enrichment (6-mer frequency, TF over GST control).

With CCTTCA as the sequence, how does the binding signal read?
The binding signal was 1.36 fold enrichment (6-mer frequency, TF over GST control).

How did the binding signal turn out when TCTCAA was run?
The binding signal was 1.22 fold enrichment (6-mer frequency, TF over GST control).

For GGCTAG, which binding signal is on record?
Its binding signal is 1.08 fold enrichment (6-mer frequency, TF over GST control).

For TAGGAA, which binding signal is on record?
Its binding signal is 1.23 fold enrichment (6-mer frequency, TF over GST control).

CACTGG was tested. Which binding signal did it give?
Its binding signal is 1.03 fold enrichment (6-mer frequency, TF over GST control).

Which binding signal does the source give for TTATCA here?
The binding signal was 1.09 fold enrichment (6-mer frequency, TF over GST control).

CATCAC was tested. Which binding signal did it give?
The binding signal was 1.11 fold enrichment (6-mer frequency, TF over GST control).

Which binding signal does the source give for GCCAAT here?
The binding signal was 1.01 fold enrichment (6-mer frequency, TF over GST control).

With ACACAA as the sequence, how does the binding signal read?
Its binding signal is 1.17 fold enrichment (6-mer frequency, TF over GST control).

With CACATA as the sequence, how does the binding signal read?
Its binding signal is 1.11 fold enrichment (6-mer frequency, TF over GST control).

Which binding signal does the source give for CTCATA here?
Its binding signal is 1.43 fold enrichment (6-mer frequency, TF over GST control).

For TGATTT, which binding signal is on record?
Its binding signal is 1.21 fold enrichment (6-mer frequency, TF over GST control).

Target: SPIB (Homo sapiens, UniProt Q01892 1-262)
Assay: as above
Conditions: protein: recombinant; tags: N-terminal GST; dsDNA, one strand shown
Method in brief: as §1

SPIB, sequence (Q01892 whole entry): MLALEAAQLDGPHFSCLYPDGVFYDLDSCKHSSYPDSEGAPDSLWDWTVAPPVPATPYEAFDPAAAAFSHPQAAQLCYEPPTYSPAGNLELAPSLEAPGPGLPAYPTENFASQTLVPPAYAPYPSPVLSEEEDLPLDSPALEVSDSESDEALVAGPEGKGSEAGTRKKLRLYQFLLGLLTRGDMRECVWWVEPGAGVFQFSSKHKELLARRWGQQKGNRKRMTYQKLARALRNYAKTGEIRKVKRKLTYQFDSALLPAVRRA

For CATAAC, which binding signal is on record?
The binding signal was 1.13 fold enrichment (6-mer frequency, TF over GST control).

TATCCC was tested. Which binding signal did it give?
Its binding signal is 1.54 fold enrichment (6-mer frequency, TF over GST control).

TGTTAC was tested. Which binding signal did it give?
Its binding signal is 1.43 fold enrichment (6-mer frequency, TF over GST control).

ACCCAC was tested. Which binding signal did it give?
The binding signal was 1.07 fold enrichment (6-mer frequency, TF over GST control).

For TATTGC, which binding signal is on record?
Its binding signal is 1.37 fold enrichment (6-mer frequency, TF over GST control).

For ATTGAA, which binding signal is on record?
Its binding signal is 1.09 fold enrichment (6-mer frequency, TF over GST control).

CGATAC was tested. Which binding signal did it give?
The binding signal was 1.06 fold enrichment (6-mer frequency, TF over GST control).

CGCTAC was tested. Which binding signal did it give?
The binding signal was 1.13 fold enrichment (6-mer frequency, TF over GST control).

For CTGGTC, which binding signal is on record?
Its binding signal is 1.35 fold enrichment (6-mer frequency, TF over GST control).

With GGAAGC as the sequence, how does the binding signal read?
The binding signal was 1.63 fold enrichment (6-mer frequency, TF over GST control).

For CTTACG, which binding signal is on record?
The binding signal was 1.06 fold enrichment (6-mer frequency, TF over GST control).

CATCCG was tested. Which binding signal did it give?
The binding signal was 2.29 fold enrichment (6-mer frequency, TF over GST control).

How did the binding signal turn out when TTTCAA was run?
Its binding signal is 1.37 fold enrichment (6-mer frequency, TF over GST control).

With TACATC as the sequence, how does the binding signal read?
Its binding signal is 1.65 fold enrichment (6-mer frequency, TF over GST control).

How did the binding signal turn out when CACAAC was run?
The binding signal was 1.23 fold enrichment (6-mer frequency, TF over GST control).

ATCCCA was tested. Which binding signal did it give?
The binding signal was 1.05 fold enrichment (6-mer frequency, TF over GST control).

For TGTCTC, which binding signal is on record?
The binding signal was 1.28 fold enrichment (6-mer frequency, TF over GST control).

With TACCGC as the sequence, how does the binding signal read?
Its binding signal is 1.09 fold enrichment (6-mer frequency, TF over GST control).

ATGGCT was tested. Which binding signal did it give?
The binding signal was 1.37 fold enrichment (6-mer frequency, TF over GST control).

With TCTGGG as the sequence, how does the binding signal read?
The binding signal was 1.02 fold enrichment (6-mer frequency, TF over GST control).
